Screens as filed in PubChem.
HP1b chromo inh: inhibitors of HP1-beta chromodomain binding to methylated histone tails; AlphaScreen HP1-beta / biotin-H3K9me3 peptide binding; Potency, µM (titrated, usually from 114 µM), for the others: at the highest dose activity change, negative = inhibition, most hits filed as inhibitors; hit rate 0.56% among 390,000; further: nearly all actives have a fitted effect of over 70% in size
Target sequence (P83916 whole entry, looked up): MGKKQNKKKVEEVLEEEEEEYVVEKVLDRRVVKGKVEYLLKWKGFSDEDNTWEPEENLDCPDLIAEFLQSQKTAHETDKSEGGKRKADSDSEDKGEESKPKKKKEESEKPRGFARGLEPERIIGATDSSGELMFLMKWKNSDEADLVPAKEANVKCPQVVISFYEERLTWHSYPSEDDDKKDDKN
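HP1-beta protein (50 nM final) preincubated 30 min at room temperature with biotinylated H3(1-18)K9me3 peptide (50 nM) in PBS pH 7.4, 0.01% Tween-20, then compound added for 30 min. AlphaScreen streptavidin donor/nickel chelate acceptor beads (10 ug/mL final), 30 min dark, luminescence read.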
BAZ2B inh: inhibitors of human BAZ2B bromodomain; Q9UIF8; AlphaScreen BAZ2B-H3K14Ac peptide displacement; Potency, µM (titrated, usually from 114 µM), without a hit: at the highest dose activity change, negative = inhibition, usual class: inhibitors; hit rate 4.4% among 360,000; further: on the % scale 0 is the no-effect control and ±100 the full control effect; nearly all actives have a fitted effect of over 60% in size
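Protein-peptide AlphaScreen: BAZ2B 50 nM, b-H3K14Ac 50 nM, 1x PBS pH 7.4 + 0.01% Tween-20. Preincubation 30 min RT; cpd 30 min RT (top 110 uM); beads 20 min RT, light-protected.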
JMJD2A Tudor inh: JMJD2A Tudor domain (human) inhibition. hit rate 4.4% among 390,000. Potency, µM (series often up to 114 µM), without a hit: at the top dose activity change, negative = inhibition, hits mostly inhibitors. O75164. AlphaScreen JMJD2A-Tudor / H3K4me3 peptide binding; further: on the % scale 0 is the no-effect control and ±100 the full control effect; nearly all actives have a fitted effect of over 50% in size
G9a inh: blocks human histone lysine methyltransferase G9a | hit rate 8.8% among 350,000 | G9a H3K9 monomethylation, AlphaScreen, 2 h | Potency, µM (highest dose often 102 µM), inactives show top-dose activity, negative = inhibition, usual class: inhibitors | Q96KQ7; further: on the % scale 0 is the no-effect control and ±100 the full control effect; nearly all actives have a fitted effect of over 75% in size
Target sequence (Q96KQ7 913-1193 limits assumed): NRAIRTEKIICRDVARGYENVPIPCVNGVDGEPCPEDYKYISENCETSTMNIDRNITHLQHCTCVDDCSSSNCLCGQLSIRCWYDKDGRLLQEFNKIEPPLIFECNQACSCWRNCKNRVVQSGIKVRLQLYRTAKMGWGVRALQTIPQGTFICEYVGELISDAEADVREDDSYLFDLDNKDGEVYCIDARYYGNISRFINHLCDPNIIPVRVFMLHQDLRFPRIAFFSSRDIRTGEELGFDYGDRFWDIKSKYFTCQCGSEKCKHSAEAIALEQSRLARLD
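Signal arises when biotinylated H3K9 peptide, once monomethylated, bridges streptavidin donor and antibody-captured acceptor beads. Enzyme at 20 nM was preincubated 15 min with test compounds; peptide 500 nM and SAM 20 uM then reacted for 2 h.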
Sfp inh: inhibitors of Bacillus subtilis Sfp phosphopantetheinyl transferase; AID 1490; Q9F4F7; Biochemical Sfp PPTase activity, qHTS; hit rate 3.5% among 310,000; Potency, µM, for inactives: largest response in the series, negative = inhibition, most hits filed as inhibitors;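 further: the enzyme is Sfp with the accession as filed and its product quenches rhodamine fluorescence; 0% = enzyme reaction without inhibitor and -100% = no enzyme wells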
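Buffer: 50 mM Hepes-Na pH 7.6, 10 mM MgCl2, 0.01% Nonidet P-40, 0.01% BSA. Enzyme 15 nM, pre-exposed to compound 15 min; substrates then added and fluorescence change tracked over 30 min.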
L3MBTL1 inh: L3MBTL1 (human) inhibition; Q9Y468; AlphaScreen L3MBTL1–H3K9me1 peptide binding; Potency, µM (titrated, usually from 57.1 µM), inactives show at the top dose activity, negative = inhibition, hits mostly inhibitors; hit rate 0.66% among 230,000; AID 485360; further: on the % scale 0 is the no-effect control and ±100 the full control effect; nearly all actives have a fitted effect of over 60% in size
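First, the protein-peptide complex forms for 30 min at room temperature (L3MBTL1 50 nM, biotinylated H3K9me1 peptide 75 nM). Next, compounds are pin-transferred and incubated 30 min. Finally, AlphaScreen beads are added and read after 30 min.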
* hit, by the source's call; ? = inconclusive; . = no result given; [ ] = remark or other dose. In the library only some 12% were active in any assay of this set; here they are far more common. The call rests on the fitted dose curve; in most records, active means well fitted curve in the direction sought with a large enough effect; inconclusive means small, poorly fitted or top-dose-only effect, or another doubt; inactive means no such curve, though single readings can be large; an effect the other way counts as inactive or inconclusive. Potency means the concentration at half of the fitted maximal effect.

SMILES | HP1b chromo inh | BAZ2B inh | JMJD2A Tudor inh | G9a inh | Sfp inh | L3MBTL1 inh
C=CCn1c(-c2c(C)nc3cc(C)ccn23)n[nH]c1=S | 26% | -4% | 10µM* | 10µM* | 1.8µM* | 5%
COc1cccc(CN(C)CC(=O)Nc2cc(S(=O)(=O)N3CCCC3)ccc2Cl)c1OC | 42% | 9% | -13% | -21% | . | -14%
O=C(CN1C(=O)C2CCCCN2c2ccc(C(=O)N3CCCC3)cc21)NCc1cccc(Cl)c1 (stereo not given) | 15%[57 µM] | -14% | -14% | 8%[59 µM] | . | .
Cc1ccc(S(=O)(=O)c2cnc(SCC(=O)Nc3cccc(Cl)c3)nc2N)cc1C | 1% | -32% | -22% | -7%[59 µM] | . | .
COc1ccc(C(=O)C(OC(=O)CNC(=O)c2ccco2)c2ccccc2)cc1 (stereo not given) | 8% | -38%[57.1 µM] | -16% | 50µM* | 79µM* | -9%
CCCCN(C(=O)CCC(=O)O)C1CC(=O)N(c2ccc(OCCC)cc2)C1=O (stereo not given) | 18% | -3% | 2% | -1%[12.7 µM] | 12% | 3%[11.4 µM]
CCCOc1ccc(OCCN2CCCC(C)C2)cc1 (stereo not given) | 39% | 56µM* | ? | 14µM* | -45% | -17%
Cc1ccc(/C=N/NC(=O)c2nnn(-c3nonc3N)c2CSc2ccccc2)cc1 | 43% | -3% | -10% | . | 10% | 11%
CC(C)(C)N1C(=O)[C@H]2[C@@H]3[C@H](O)[C@H](O)CC(=O)[C@H]3CC[C@H]2C1=O | . | . | . | . | 11% | .
CCOCCCNC(=O)c1ccc2c(=O)n(CCc3ccc(OC)c(OC)c3)c(=O)[nH]c2c1 | 17% | 1% | -5% | 23%[59 µM] | . | .
COc1ccc(CCNC(=O)CSc2nnc(Cc3csc(N)n3)n2C)cc1OC | 26% | 22µM* | 50µM* | 23%[59 µM] | -6% | -25%
Cc1cccc(/C=N/NC(=O)c2cccc(Cl)c2)n1 | -1% | 16% | -23% | 22% | 4% | .
C(=C\c1nc(N2CCCCCC2)c2ccccc2n1)/c1ccccc1 | 107% | 44% | 51% | -1% | 28µM* | 24%
Nc1ccccc1C(=O)/C=C/c1ccc2c(c1)OCO2 | ? | 14µM* | 45µM* | 40µM* | ? | ?
CCCCCn1cnc2c(=S)nc(N)[nH]c21 | ? | ? | 18µM* | 8.9µM* | 2.5µM* | .
COc1ccc(N2CCN(c3cc(C)c4ccc(O)cc4n3)CC2)cc1 | 16% | 45µM* | ? | ? | 11% | ?
Cc1ccc(NC(=O)CN2CCCC2)cc1 | 22% | 4% | -12% | . | 1% | 1%
Cc1ccc(S(=O)(=O)N2CCN(Cc3noc(CCC(=O)N4CCCCC4)n3)CC2)c(C)c1 | 22% | -28% | -5% | ? | . | .
O=C(NCCCn1ccnc1)c1cn(-c2ccccc2)nc1-c1ccc(F)cc1 | -9% | -2% | ? | 21% | -1% | -8%
O=[N+]([O-])c1cc(CN2CCC(O)CC2)ccc1Cl | ? | 50µM* | 0.89µM* | 13µM* | -13% | 6%
CCCN(CC(=O)Nc1cccc(S(N)(=O)=O)c1)CC(=O)Nc1ccc(F)c(F)c1F | 44% | -9% | -4% | 13% | 1% | 2%
Cc1ccc(NC(=O)CCCN2C(=O)c3cccc4cccc(c34)C2=O)cc1 | 0% | 0% | 79µM* | 46%[59 µM] | -24% | -3%
COC(=O)c1cc(=O)n(Cc2cccs2)c(=Nc2ccc(F)cc2)s1 | -16% | ? | -26% | . | 1% | -8%
CCOC(=O)C1CCN(S(=O)(=O)c2ccc3c(c2)CCCN3C(C)=O)CC1 | 77% | -6% | -2% | -7% | 6% | 5%
COc1ccc(-n2nc3ccc(NC(=O)c4ccc(-c5cc(Cl)ccc5Cl)o4)cc3n2)cc1 | 36% | 5% | -5% | ? | . | .
SMILES | HP1b chromo inh | BAZ2B inh | JMJD2A Tudor inh | G9a inh | Sfp inh | L3MBTL1 inh
COc1cccc(NC(=O)C(C)n2c(=O)cc(C(F)(F)F)c3c(C)nn(C)c32)c1 (stereo not given) | 32% | -11% | -15% | 5%[59 µM] | . | .
Cc1cc(C)nc(/N=C2\NC(=O)CC(C(=O)O)N2c2ccc(C)c(C)c2)n1 (stereo not given) | -2% | -10% | 13µM* | -38% | 5% | 5%
O=C(O)CCSc1nnc(-c2ccncc2)n1-c1ccccc1 | 21% | 3% | 1% | -51%[59 µM] | 3% | 3%
CC(C)C(=O)NC(c1ccc(Cl)cc1Cl)c1ccc2cccnc2c1O (stereo not given) | 34% | ? | -14% | 44%[0.501 µM] | 6% | 1%[2.29 µM]
COc1cc2c(cc1OC)C1O[C@](CCCCN3C(=O)c4ccccc4C3=O)(C2)OC2=C1C(=O)c1ccccc1C2=O | . | -2%[22.9 µM] | . | . | -23% | .
CCc1cc2c(=O)n(Cc3ccco3)c(SCC(=O)NCC3CCCO3)nc2s1 (stereo not given) | 16% | -1% | -20% | 25%[59 µM] | -9% | .
Cc1ccc2nc(SCC(=O)c3c(N)n(C4CC4)c(=O)[nH]c3=O)[nH]c2c1 | ? | -5% | -8% | 18µM* | . | 1%
Oc1c(C(c2ccc(F)cc2)N2CCc3ccccc3C2)sc2ncnn12 (stereo not given) | 22% | 10% | ? | 7.9µM* | -12% | -8%
C=CCn1c(C)c(/C=C/c2cc[n+](C)cc2)c2ccccc21 | 24% | 3% | -8% | 45µM* | -3% | 0%
COc1cc(OC)cc(C(=O)/C=C2\Sc3ccccc3N2C)c1 | 35% | 40% | 15% | . | 50µM* | 66%
CC(C)(C)NC(=O)C(c1ccco1)N(C(=O)c1ccc(CN2CCOCC2)o1)c1ccccc1 (stereo not given) | 8% | 2% | -5% | 11µM* | 12% | -3%
COc1ccc(CCN2C(=O)c3ccccc3NC2c2cc(Cl)c(O)c(OC)c2)cc1 (stereo not given) | -12% | -15% | -23% | 71µM* | -13% | .
O=C(NNc1ccc([N+](=O)[O-])cc1)C1C2CCCCC21 (stereo not given) | 22% | -7% | -20% | 89µM* | 1% | 3%
CC(=O)c1c(N2CCN(Cc3ccccc3)CC2)[nH]c(-c2ccccc2)nc1=S | 14% | ? | ? | 71µM* | 11% | -3%
COc1cccc(NC(=O)Cn2c(=O)n(CCC(=O)NCc3ccccc3OC)c(=O)c3ccccc32)c1 | 7% | -33% | -11% | -8%[59 µM] | . | .
CC1CCCN(C(=O)CCCn2c(=S)[nH]c3ccccc3c2=O)C1 (stereo not given) | 30% | 3% | -15% | 45µM* | ? | .
CCCN(C(=O)CSCc1c(C)noc1C)c1c(N)n(Cc2ccccc2)c(=O)[nH]c1=O | -14% | 3% | -15% | 45µM* | . | -4%
COc1ccc(CN2CCN(C(=O)c3ccco3)CC2)cc1OC | 25µM* | 40µM* | -20%[11.4 µM] | 10µM* | -25% | 5%
